We go through 35 molecules from PubChem BioAssay (NCI).

Compounds without any hit were thinned out: in the full panel of roughly 83,000, 20% have a hit.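 Results are percent growth after 48 hours of single-concentration exposure. 100 means growth as in untreated cells, lower positive values show inhibition; negative values down to -100 show cell death.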 A number with no mark means an inactive call. Active and inactive are the calls of the source. Rule for the calls: active = growth percent below 10; inactive = the rest.

For the first experiment, the system named is ACHN renal. In words: NCI-60 one-dose screen, 48 h (100 = growth as untreated, 0 = no growth, -100 = all killed). The settings on record: 10 µM unless noted.
As for `COc1ccc(Cn2cc3c(c2-c2cc(OC)c(OC)c(OC)c2)CCc2c(CN4CCOCC4)noc2-3)cc1`, the growth is 43.4%.
With `CN(C)CCN(C)c1ccc2ncc(C#Cc3cncc(C(=O)Nc4ccc(CN5CCN(C)CC5)c(C(F)(F)F)c4)c3)n2n1`, the growth is 47.2%.
Still for that read-out and setting: with `CCO/C=N/C1=C(C#N)C(c2ccc(F)cc2)c2sc3c(CC)cccc3c2O1` (stereo not given) the figure was 28.4%.
Still for that read-out and setting: with `COc1ccc(/C=C/C(=O)c2cccc(NC(=O)CSc3nc4ccccc4c(=O)n3-c3ccccc3)c2)cc1OC` the figure was 100%; with `CCN1CCN(Cc2cn(-c3ccc(S(N)(=O)=O)cc3)nn2)CC1`, 108%; with `Cc1cccc2c3c(sc12)C(c1ccc(Cl)cc1)c1c(nc(CC(=O)Nc2ccccc2)[nH]c1=O)O3` (stereo not given), 47.3%.
On to `C=C=COc1cccc(/C(N)=N/C(N)=N/c2nc3ccccc3s2)c1`, for which the growth was 79.7%.
Still for that read-out and setting: with `Cc1cc2nc(C(Cl)Cl)nc(-c3cccs3)n2n1` the figure was -36.4% (active).

Another experiment deals with CAKI-1 renal. The description is as above. The settings on record: 10 µM unless noted.
Turning to `COc1cc(-c2nnc(SCc3ccc(O)c4ncccc34)n2-c2ccccc2)cc(OC)c1OC`, the growth was 1.72% (active).
Still for that read-out and setting: with `CN1c2ccccc2Sc2cc(C=C(C#N)C#N)ccc21` the figure was 91.8%; with `CC(=O)N(C)C1CCc2c(sc(NC(=O)c3ccc(C(C)(C)C)cc3)c2C(N)=O)C1` (stereo not given), 64.8%; with `COc1cc(/C=N/NC(=O)c2cn(C3CC3)c3c(OC)c(N4CC5CCCNC5C4)c(F)cc3c2=O)ccc1O` (stereo not given), 82.9%.
The same measure, in the same setting: as for `CC1(C)[C@@H](O)CC[C@]2(C)[C@H]3CC[C@@H]4[C@H]5[C@H](C(=O)/C=C\c6ccc([N+](=O)[O-])cc6)CC[C@]5(O)CC[C@@]4(C)[C@]3(C)CC[C@@H]12`, the figure is 27.4%.
Regarding `CCCCCc1ccc(S(=O)(=O)Nc2cccc(-c3csc(NC(=O)CN4CCN(C)CC4)n3)c2)cc1`, the growth is 78.5%.
As for `O=S(=O)(NCCNc1nccc(-n2cnc3ccccc32)n1)c1ccc(Br)cc1`, the growth is 81.5%.
For the molecule `COc1ccccc1-n1cc(C#N)c(N)c1C(=O)c1ccc(Br)cc1`, the growth is 68.8%.
Same read-out and setting: as for `COc1cc2oc(-c3cccc(C(=O)N[C@@H](CC(C)C)C(=O)OC(C)(C)C)c3)cc(=O)c2c(OC)c1OC`, the figure is 53.6%.
As to `CC1(C)CC[C@]23CC[C@]4(C)[C@H](CC[C@@H]5[C@@]6(C)CCCN(CO)C(C)(C)[C@@H]6CC[C@]54C)[C@H]2[C@H]1OC3`, the growth was 62.1%.
With `CCOC(=O)c1c(NC(=O)c2ccccc2C(F)(F)F)sc2c1CCC(=O)C2`, the growth was 21.1%.
Take `COc1ccc(N2C(=O)c3cc(Cl)ccc3NC2SCc2ccccc2)cc1` (stereo not given): the growth was 81.8%.
On the same count and under the same terms, as for `CCCCCc1ccc(S(=O)(=O)Nc2cccc(-c3csc(NC(=O)CNCCN(C)C)n3)c2)cc1`, the figure is 86.8%; as for `O=C1CCCc2nc(Nc3ccc(S(=O)(=O)Nc4ccc([N+](=O)[O-])cc4)cc3)ncc21`, 89.9%.
On the same count and under the same terms, with `Clc1nc2ccccc2nc1-c1nnc(C2CCCCC2)o1` the figure was 89.5%; with `Cc1ccc(C2=NN(C)C(=O)C3(CCCC3)C2)cc1`, 100%.
For `O=C1[C@H]2Cc3c([nH]c4ccccc34)[C@@H](c3c(Cl)cccc3Cl)N2C(=O)CN1C1CCN(CC2CCCCC2)CC1`, the growth is 81.9%.
As to `NC(=O)c1cccc(-n2ccc3cc(NC(=O)Nc4ccc(N5CCOCC5)c(C(F)(F)F)c4)ccc32)n1`, the growth is 6.33% (active).
Regarding `COc1ccc(N2CCN(C3=C(Cl)C(=O)C(C)=C(C)C3=O)CC2)cc1`, the growth was 91.9%.
For `C=C(C=O)[C@@H]1CC[C@]2(C)[C@H](C(=O)C=C3[C@H]4C[C@](C)(C(=O)OC)CC[C@]4(C)CC[C@]32C)[C@@]1(C)CCC#N`, the growth was 7.53% (active).
`CCOc1ccc(C(=O)Nc2ncc(Cc3ccc(F)cc3)s2)cc1`: the growth was 38%.
For `Cc1ccc(-c2cc3nc(C(Cl)Cl)nc(-c4cccs4)n3n2)cc1`, the growth is 55.6%.
As to `CCOC(=O)c1c(N)c(C#N)cn1-c1cc(OC)c(OC)c(OC)c1`, the growth is 91.8%.
For `CC(=O)C1=C(C)NC(NNC(N)=S)=NC1c1ccccc1` (stereo not given), the growth was 64.7%.
As for `NS(=O)(=O)c1ccc(Nc2nc(N/N=C/c3ccccn3)nc(Nc3ccccc3)n2)cc1`, the growth is -25.3% (active).
For `Oc1cccc2ccc(-c3nnc(SCc4ccc(O)c5ncccc45)o3)nc12`, the growth was 8.28% (active).
In the case of `O=C1CCCC2=C1C(c1c[nH]c3ccc(Br)cc13)Cc1cc(Br)ccc1N2` (stereo not given), the growth was 24.7%.
